Results taken from PubChem BioAssay (NCI).
The panel holds about 83,000 compounds, 20% with a hit somewhere; the sample as a whole holds those more often.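 Percent growth is the endpoint: 0 to 100 indicates growth inhibition (40 means 60% inhibition), 0 means no net growth, and negative values indicate cell death.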 Activity calls are given as the source filed them. The calls were made as follows: active = growth percent below 10; inactive = the rest.

Tests used:
Experiment in all cases: NCI-60 one-dose screen, 48 h (100 = growth as untreated, 0 = no growth, -100 = all killed)
Settings in all cases: 10 µM unless noted
[1] = system: NCI-H23 lung
[2] = system: NCI-H226 lung
[3] = system: NCI-H322M lung
[4] = system: HOP-62 NSCLC
[5] = system: NCI-H460 lung
[6] = system: HOP-92 NSCLC
[7] = system: NCI-H522 lung
[8] = system: A549/ATCC NSCLC
[9] = system: 786-0 renal
[10] = system: COLO 205 colon
[11] = system: DU-145 prostate
[12] = system: K-562 leukemia
[13] = system: MALME-3M melanoma
[14] = system: MDA-MB-231 breast
[15] = system: RXF 393 renal
[16] = system: SF-268 CNS
[17] = system: SF-295 CNS
[18] = system: SF-539 CNS
[19] = system: UACC-257 melanoma
[20] = system: M14 melanoma

Measured: growth

CCNc1nc(-c2ccc(Cl)c(OC)c2)c(-c2ccnc(NCCNS(=O)(=O)c3ccc(Cl)cc3)n2)s1
active: [6] -2.89% | [7] -25.5% | [9] 6.16% | [14] 0.973%
inactive: [1] 26.2% | [2] 20.8% | [3] 44.9% | [4] 21.5% | [5] 17.1% | [8] 27.6% | [10] 26.2% | [11] 44.3% | [12] 18.3% | [13] 46.2% | [15] 18.9% | [16] 37% | [17] 17.2% | [18] 38.3% | [19] 50.4% | [20] 29.7%

CS(=O)(=O)c1cccc(Nc2ncc3cc(-c4ccccc4Cl)ccc3n2)c1
inactive: [1] 26.7% | [2] 31.1% | [3] 26.8% | [4] 15.3% | [8] 13.8% | [9] 12.2% | [11] 18.6% | [13] 11.8% | [16] 19.9% | [17] 20.9% | [19] 24.8%
active: [5] 5.47% | [6] -1.06% | [7] -44.3% | [10] -8.05% | [12] 1.05% | [14] 3.46% | [15] -14.3% | [18] -10.5% | [20] 5.89%

COc1cccc(C(=O)Nc2cccc(NC(=O)c3ccccn3)c2)c1
inactive: [1] 93.7% | [2] 112% | [3] 98.1% | [4] 102% | [5] 114% | [6] 115% | [7] 89.8% | [8] 97.5% | [9] 85.6% | [10] 120% | [11] 109% | [12] 90.5% | [13] 94.4% | [14] 105% | [15] 115% | [16] 96.9% | [17] 91.6% | [18] 104% | [19] 109% | [20] 87.9%

O=C(OCc1ccc2c(Br)cc(Br)c(O)c2n1)N1CCN(C(=O)c2cc3ccccc3[nH]2)CC1
inactive: [1] 39.4% | [2] 39.5% | [3] 44.9% | [4] 23.3% | [5] 12% | [6] 25.7% | [7] 37.5% | [8] 12.7% | [9] 49.3% | [10] 50.6% | [11] 48.9% | [12] 21.7% | [13] 51.5% | [14] 46.3% | [15] 41% | [16] 31.6% | [17] 21.3% | [18] 47.9% | [19] 31.5% | [20] 30%

Cc1cc(C)n(C(=O)CSc2nc3sc4c(c3c(=O)n2-c2ccccc2)CCCCC4)n1
inactive: [1] 91.6% | [2] 98.1% | [3] 99.1% | [4] 96.3% | [5] 103% | [6] 95.1% | [7] 85.8% | [8] 97.6% | [9] 108% | [10] 115% | [11] 106% | [12] 97.1% | [13] 107% | [14] 108% | [15] 99.9% | [16] 104% | [17] 101% | [18] 105% | [19] 96.7% | [20] 113%

C=C(C)[C@@H]1CC[C@]2(COC(=O)c3cccnc3)CC[C@]3(C)[C@H](CC[C@@H]4[C@@]5(C)CCCN(C(=O)c6cccnc6)C(C)(C)[C@@H]5CC[C@]43C)[C@@H]12
inactive: [1] 42.6% | [2] 42.1% | [3] 65.6% | [4] 61% | [5] 17.7% | [6] 32.9% | [7] 34.3% | [8] 29.3% | [9] 45.1% | [10] 27.9% | [11] 44% | [12] 13.7% | [13] 69.1% | [14] 52.7% | [15] 56.1% | [16] 45.5% | [17] 40.9% | [18] 46.4% | [19] 19.9% | [20] 41.5%

Nc1n[nH]c2cccc(C#Cc3cccc(C(=O)Nc4ccc(Cl)c(C(F)(F)F)c4)c3)c12
active: [12] 6.22%
inactive: [1] 59.1% | [2] 36% | [3] 77% | [4] 67.5% | [5] 64.3% | [6] 20.1% | [7] 30.9% | [8] 71.3% | [9] 76.6% | [10] 29.3% | [11] 83.6% | [13] 14.9% | [14] 40.4% | [15] 66.9% | [16] 61.7% | [17] 66.6% | [18] 33.5% | [19] 48.2% | [20] 23%

COc1ccc(C(=O)/C=C/c2ccc(Cl)cc2)cc1S(N)(=O)=O
active: [6] -26.6% | [9] -30.7% | [12] 3.05% | [20] -57.3%
inactive: [1] 87.8% | [2] 84.3% | [3] 29.1% | [4] 53.6% | [5] 65.8% | [7] 56.9% | [8] 54.5% | [10] 60.6% | [11] 90.8% | [13] 90.1% | [14] 65.8% | [15] 97.4% | [16] 91.7% | [17] 98.3% | [18] 17.7% | [19] 87.1%

CC(=O)/C(Br)=C/c1ccc(Br)o1
inactive: [1] 68.4% | [2] 85.4% | [3] 102% | [4] 137% | [5] 105% | [6] 33.8% | [7] 55.7% | [8] 102% | [10] 73.8% | [11] 68.5% | [13] 61.4% | [14] 95.7% | [16] 75% | [17] 73.7% | [18] 94% | [19] 102% | [20] 64.9%
active: [9] 5.9% | [12] 4.61% | [15] -13.5%

COCCNC(=O)Cc1cc(-c2ccc(Cl)cc2)n(-c2ccccc2)c1C
inactive: [1] 73.6% | [2] 89.8% | [3] 95.4% | [5] 94% | [6] 78.8% | [7] 58.8% | [8] 82.1% | [9] 88.7% | [10] 96.3% | [11] 101% | [12] 64.7% | [13] 93.7% | [14] 89.9% | [15] 84.8% | [16] 88.5% | [17] 85.6% | [18] 92.8% | [19] 95.6% | [20] 88.1%
active: [4] 2.89%

COc1cc(C(=O)/C=C/c2c(-c3cccs3)nc3sc(C)cn23)cc(OC)c1OC
inactive: [2] 33.1% | [3] 13.3% | [8] 10.6% | [14] 43.3% | [16] 20%
active: [1] 6.64% | [4] -8.11% | [5] -30.6% | [6] -2.76% | [7] -2.1% | [9] 7.58% | [10] 2.63% | [11] -18.1% | [12] 7.44% | [13] -10.6% | [15] -35.3% | [17] 3.07% | [18] -2.02% | [19] 0.649% | [20] 1.71%

O=C(Nc1cccc(Cl)c1)Oc1c(Cl)c(Cl)c(Cl)c(Cl)c1Cl
inactive: [1] 88.1% | [2] 83.8% | [3] 109% | [4] 81.7% | [5] 101% | [6] 58.7% | [7] 83.9% | [8] 96.8% | [9] 97.9% | [10] 101% | [11] 95.6% | [12] 98.6% | [13] 101% | [14] 94.3% | [15] 117% | [16] 95.9% | [17] 90% | [18] 95.3% | [19] 110% | [20] 97.3%

CCCCCCCCCCCCCCCCCCOc1ccccc1CC(=O)OCC[N+]1(C)CCCCC1
active: [6] -9.25% | [15] -3.91%
inactive: [1] 29.8% | [2] 28.1% | [3] 84.6% | [4] 70% | [5] 62.2% | [7] 33.3% | [8] 42.2% | [9] 31.2% | [10] 55.6% | [11] 71.6% | [12] 22.6% | [13] 45.3% | [14] 10.3% | [16] 43.5% | [17] 73.6% | [18] 68.6% | [19] 80.6% | [20] 34.7%

O=C1NC(=O)C(=Cc2cc(-c3ccc(Cl)cc3)n(-c3ccccc3)n2)C(=O)N1
inactive: [1] 99.3% | [2] 82.5% | [3] 94% | [4] 99.4% | [5] 98.6% | [6] 94.4% | [7] 103% | [8] 97.4% | [9] 82.5% | [10] 108% | [11] 105% | [12] 90.6% | [13] 99.2% | [14] 99.8% | [15] 86% | [16] 105% | [17] 93.8% | [18] 96.5% | [19] 101% | [20] 93.1%
